From PubChem BioAssay (NCATS)
Records with an inconclusive call do not appear. Entries that show only a call come without a potency. Active and inactive are the calls of the source. Calls come from the whole dose curve; as a rule, active = well fitted curve in the direction sought with a large enough effect; inconclusive = small, poorly fitted or top-dose-only effect, or another doubt; inactive = no such curve, though single readings can be large; an effect the other way counts as inactive or inconclusive.

Experiment: qHTS of pediatric cancer cell lines to identify multiple opportunities for drug repurposing: Confirmatory screen for Rh18 cells (AID 1347125)
Details: Rh18 rhabdomyosarcoma cells, viability; series mostly up to 45.9 µM
Summary of the method: (§1)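 Cells (500-1,000/well) rested 5 h, then received compounds for 48 h; metabolically active cells were measured by CellTiter-Glo luminescence. Final concentrations spanned up to 46 µM (MIPE, 11-point) or 0.59 nM-46 µM (NPC, 8-point) in primary screens, 11-point in follow-ups.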
Note: nearly all actives have a fitted effect of over 55% in size.
Potency is the fitted concentration of half-maximal effect.

| SMILES | Potency |
| --- | --- |
| FC(F)(F)c1ccc(C=Cc2nc(COc3ccc(CCCCn4ccnn4)cc3)co2)cc1 | inactive |
| Cc1ccc(C(=O)N(CCCN)[C@@H](c2nc3cc(Cl)ccc3c(=O)n2Cc2ccccc2)C(C)C)cc1 | inactive |
| CO[C@H]1/C=C\O[C@@]2(C)Oc3c(C)c(O)c4c(O)c(c5c(nc6cc(C)ccn65)c4c3C2=O)NC(=O)C(C)=CC=C[C@H](C)[C@H](O)[C@@H](C)[C@@H](O)[C@@H](C)[C@H](OC(C)=O)[C@H]1C | inactive |
| CC[C@]1(O)C[C@H]2CN(CCC3=c4ccccc4=N[C]3[C@@](C(=O)OC)(c3cc4c(cc3OC)N(C)[C@H]3[C@@](O)(C(N)=O)[C@H](O)[C@]5(CC)C=CCN6CC[C@]43[C@@H]65)C2)C1 | inactive |
| CC1(COc2ccc3c(c2)ncn3-c2ccc3cccc(N4CCC(N)CC4)c3n2)COC1 | inactive |
| C[C@@]1(C(=O)Nc2ccc(F)nc2)CCCN1c1nc(Nc2cc(C3CC3)[nH]n2)c2cccn2n1 | 7.37 µM (active) |
| CC1CNc2c(cccc2S(=O)(=O)N[C@@H](CCCN=C(N)N)C(=O)N2CC[C@@H](C)C[C@@H]2C(=O)O)C1 (stereo partly drawn) | inactive |
| C=C1[C@H](n2cnc3c(=O)[nH]c(N)nc32)C[C@H](O)[C@H]1CO | inactive |
| Cc1cnc(-c2cc(N3CCN(C(=O)CCS(C)(=O)=O)CC3)ncc2Cl)c(C)c1 | inactive |
| CCC(=O)OCC(=O)[C@@]1(OC(=O)CC)[C@@H](C)C[C@@H]2[C@H]3CCC4=CC(=O)C=C[C@]4(C)[C@@]3(F)[C@@H](O)C[C@@]21C | inactive |

Experiment: qHTS of pediatric cancer cell lines to identify multiple opportunities for drug repurposing: Confirmatory screen for Rh30 cells (AID 1347126)
Details: Rh30 rhabdomyosarcoma cell viability; series mostly up to 45.9 µM
Summary of the method: as §1

| SMILES | Potency |
| --- | --- |
| Cc1ccc(C(=O)N(CCCN)[C@@H](c2nc3cc(Cl)ccc3c(=O)n2Cc2ccccc2)C(C)C)cc1 | 38 µM (active) |
| C[C@H](c1ccc(F)cc1CCCC(=O)O)N(c1cc(F)ccc1F)S(=O)(=O)c1ccc(Cl)cc1 | inactive |
| CO[C@H]1/C=C\O[C@@]2(C)Oc3c(C)c(O)c4c(O)c(c5c(nc6cc(C)ccn65)c4c3C2=O)NC(=O)C(C)=CC=C[C@H](C)[C@H](O)[C@@H](C)[C@@H](O)[C@@H](C)[C@H](OC(C)=O)[C@H]1C | inactive |
| NC(N)=Nc1nc(CSCCC(N)=NS(N)(=O)=O)cs1 | inactive |
| COC(=O)[C@H](c1ccccc1Cl)N1CCc2sccc2C1 | inactive |
| CON(C)C(=O)N1N=C(c2cc(F)ccc2F)S[C@]1(CCCN)c1ccccc1 | inactive |
| CC1=C(CC(=O)O)c2cc(F)ccc2C1=Cc1ccc(S(C)=O)cc1 (stereo not drawn) | inactive |
| CC[C@]1(O)C[C@H]2CN(CCC3=c4ccccc4=N[C]3[C@@](C(=O)OC)(c3cc4c(cc3OC)N(C)[C@H]3[C@@](O)(C(N)=O)[C@H](O)[C@]5(CC)C=CCN6CC[C@]43[C@@H]65)C2)C1 | inactive |
| CC1CNc2c(cccc2S(=O)(=O)N[C@@H](CCCN=C(N)N)C(=O)N2CC[C@@H](C)C[C@@H]2C(=O)O)C1 (stereo partly drawn) | 20.8 µM (active) |
| CC(C)CN(C[C@H](O)[C@H](Cc1ccccc1)NC(=O)O[C@H]1CCOC1)S(=O)(=O)c1ccc(N)cc1 | inactive |
| C=C1[C@H](n2cnc3c(=O)[nH]c(N)nc32)C[C@H](O)[C@H]1CO | inactive |
| C[C@@H]1[C@H](O)[C@@H](C)C=CC=CC=CC=CC=CC=CC=C[C@H](O[C@@H]2O[C@H](C)[C@H](O)[C@H](N)[C@@H]2O)C[C@@H]2O[C@](O)(C[C@@H](O)C[C@@H](O)[C@H](O)CC[C@@H](O)C[C@@H](O)CC(=O)O[C@H]1C)C[C@H](O)[C@@H]2C(=O)O | inactive |
| Cc1cnc(-c2cc(N3CCN(C(=O)CCS(C)(=O)=O)CC3)ncc2Cl)c(C)c1 | inactive |
| CCC(=O)OCC(=O)[C@@]1(OC(=O)CC)[C@@H](C)C[C@@H]2[C@H]3CCC4=CC(=O)C=C[C@]4(C)[C@@]3(F)[C@@H](O)C[C@@]21C | inactive |
| C[C@@H]1C[C@H]2[C@@H]3CCC4=CC(=O)C=C[C@]4(C)[C@@]3(F)[C@@H](O)C[C@]2(C)[C@@]1(O)C(=O)CO | inactive |
| COc1ccc(-c2ccc3ncc4c(c3c2)n(-c2ccc(N3CCNCC3)c(C(F)(F)F)c2)c(=O)n4C)cn1 | 0.293 µM (active) |
| N#CC(=C1Nc2ccccc2S1)c1ccnc(OCc2ccc(CN3CCOCC3)cc2)n1 | inactive |

Experiment: qHTS of pediatric cancer cell lines to identify multiple opportunities for drug repurposing: Confirmatory screen for OHS-50 cells (AID 1347128);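 note: compound exposure lasted 48 h at 37 degrees C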
Details: OHS-50 osteosarcoma cells viability; series mostly up to 45.9 µM
Summary of the method: as §1

| SMILES | Potency |
| --- | --- |
| CC1C(=O)OC2C(O)C34C5CC(C(C)(C)C)C36C(OC(=O)C6O)OC4(C(=O)O5)C12O (stereo not drawn) | inactive |
| FC(F)(F)c1ccc(C=Cc2nc(COc3ccc(CCCCn4ccnn4)cc3)co2)cc1 | inactive |
| NC(N)=Nc1nc(CSCCC(N)=NS(N)(=O)=O)cs1 | inactive |
| COC(=O)[C@H](c1ccccc1Cl)N1CCc2sccc2C1 | inactive |
| CON(C)C(=O)N1N=C(c2cc(F)ccc2F)S[C@]1(CCCN)c1ccccc1 | 0.0052 µM (active) |
| CC1=C(CC(=O)O)c2cc(F)ccc2C1=Cc1ccc(S(C)=O)cc1 (stereo not drawn) | inactive |
| C[C@@]1(C(=O)Nc2ccc(F)nc2)CCCN1c1nc(Nc2cc(C3CC3)[nH]n2)c2cccn2n1 | 5.22 µM (active) |
| CC1CNc2c(cccc2S(=O)(=O)N[C@@H](CCCN=C(N)N)C(=O)N2CC[C@@H](C)C[C@@H]2C(=O)O)C1 (stereo partly drawn) | inactive |
| CC(C)CN(C[C@H](O)[C@H](Cc1ccccc1)NC(=O)O[C@H]1CCOC1)S(=O)(=O)c1ccc(N)cc1 | inactive |
| C=C1[C@H](n2cnc3c(=O)[nH]c(N)nc32)C[C@H](O)[C@H]1CO | inactive |
| C[C@@H]1[C@H](O)[C@@H](C)C=CC=CC=CC=CC=CC=CC=C[C@H](O[C@@H]2O[C@H](C)[C@H](O)[C@H](N)[C@@H]2O)C[C@@H]2O[C@](O)(C[C@@H](O)C[C@@H](O)[C@H](O)CC[C@@H](O)C[C@@H](O)CC(=O)O[C@H]1C)C[C@H](O)[C@@H]2C(=O)O | inactive |
| Cc1cnc(-c2cc(N3CCN(C(=O)CCS(C)(=O)=O)CC3)ncc2Cl)c(C)c1 | inactive |
| CN1CCN(c2ncc(-c3cc(Cl)cc(Cl)c3Cl)c(N)n2)CC1 | inactive |
| CCC(=O)OCC(=O)[C@@]1(OC(=O)CC)[C@@H](C)C[C@@H]2[C@H]3CCC4=CC(=O)C=C[C@]4(C)[C@@]3(F)[C@@H](O)C[C@@]21C | inactive |
| C[C@@H]1C[C@H]2[C@@H]3CCC4=CC(=O)C=C[C@]4(C)[C@@]3(F)[C@@H](O)C[C@]2(C)[C@@]1(O)C(=O)CO | inactive |
| COc1ccc(-c2ccc3ncc4c(c3c2)n(-c2ccc(N3CCNCC3)c(C(F)(F)F)c2)c(=O)n4C)cn1 | 0.369 µM (active) |
